Data from PubChem BioAssay (NCI).
“And” between values parts separate entries of the source, which are not always exact repeats. Identical values can stand only once. This is part of a sample that, as a whole, favours compounds with a hit. Of some 83,000 tested, about 20% had one in any assay.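 Negative percent growth values reflect cell death: -40 means 40% of the cells present at the start died, and -100 means all died.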 The source made the active and inactive calls. How the source made its calls: active means growth percent below 10; inactive means the rest.

Legend:
Assay in all cases: NCI-60 one-dose screen, 48 h (100 = growth as untreated, 0 = no growth, -100 = all killed)
Conditions in all cases: 10 µM unless noted
SR leukemia = test system: SR leukemia
RPMI-8226 leukemia = test system: RPMI-8226 leukemia
OVCAR-8 ovarian = test system: OVCAR-8 ovarian
OVCAR-5 ovarian = test system: OVCAR-5 ovarian
OVCAR-4 ovarian = test system: OVCAR-4 ovarian
SK-OV-3 ovarian = test system: SK-OV-3 ovarian
IGROV1 ovarian = test system: IGROV1 ovarian
OVCAR-3 ovarian = test system: OVCAR-3 ovarian
HS 578T breast = test system: HS 578T breast
NCI/ADR-RES ovarian = test system: NCI/ADR-RES ovarian
T-47D breast = test system: T-47D breast
BT-549 breast = test system: BT-549 breast
MDA-MB-435 melanoma = test system: MDA-MB-435 melanoma
SW-620 colon = test system: SW-620 colon
MCF7 breast = test system: MCF7 breast
HCT-116 colon = test system: HCT-116 colon
HCC-2998 colon = test system: HCC-2998 colon
KM12 colon = test system: KM12 colon

Measured: growth

O=C1CSC2=NCCN12
inactive: SR leukemia 98.3% and 49.5% | RPMI-8226 leukemia 101% and 90.7% | OVCAR-8 ovarian 96.4% and 107% | OVCAR-5 ovarian 116% and 96.7% | OVCAR-4 ovarian 93.9% and 94.2% | SK-OV-3 ovarian 105% and 124% | IGROV1 ovarian 106% and 101% | OVCAR-3 ovarian 102% and 122% | HS 578T breast 88.1% and 92.9% | NCI/ADR-RES ovarian 94.9% and 102% | T-47D breast 111% | BT-549 breast 131% | MDA-MB-435 melanoma 71.5% and 70.6% | SW-620 colon 92% and 93.4% | MCF7 breast 92.7% and 81.6% | HCT-116 colon 82.7% and 63.8% | HCC-2998 colon 96.9% and 107% | KM12 colon 89.8% and 123%

CC(C)NCC(O)c1ccc(O)c(O)c1 (stereo not drawn)
inactive: SR leukemia 87.9% and 95.3% | RPMI-8226 leukemia 96.6% and 99.6% | OVCAR-8 ovarian 94.8% and 131% and 91.7% | OVCAR-5 ovarian 89.2% and 92.6% and 86.9% | OVCAR-4 ovarian 107% and 110% and 97.1% | SK-OV-3 ovarian 95.5% and 94.9% and 102% | IGROV1 ovarian 96.4% and 101% | OVCAR-3 ovarian 113% and 102% and 108% | HS 578T breast 112% and 96.6% and 109% | NCI/ADR-RES ovarian 96.3% and 102% and 93.8% | T-47D breast 98% and 90.5% and 102% | BT-549 breast 84.7% and 79.9% and 84% | MDA-MB-435 melanoma 104% and 105% and 101% | SW-620 colon 104% and 107% and 93% | MCF7 breast 100% and 85.1% and 109% | HCT-116 colon 100% and 93.3% and 71.7% | HCC-2998 colon 105% and 117% and 108% | KM12 colon 106% and 105%

CC(=O)OC(C)C(=O)NCC(C)O (stereo not drawn)
inactive: SR leukemia 88% | OVCAR-8 ovarian 102% | OVCAR-5 ovarian 104% | OVCAR-4 ovarian 100% | SK-OV-3 ovarian 95.3% | IGROV1 ovarian 114% | OVCAR-3 ovarian 107% | HS 578T breast 86% | NCI/ADR-RES ovarian 106% | T-47D breast 96.3% | BT-549 breast 111% | MDA-MB-435 melanoma 111% | SW-620 colon 94.3% | MCF7 breast 96.9% | HCT-116 colon 95.2% | HCC-2998 colon 99.4% | KM12 colon 102%

Brc1ccc(SSc2ccc(Br)cc2)cc1
inactive: SR leukemia 57.8% | RPMI-8226 leukemia 35.6% | OVCAR-8 ovarian 83.9% | OVCAR-5 ovarian 90.8% | OVCAR-4 ovarian 91.2% | SK-OV-3 ovarian 110% | IGROV1 ovarian 29.3% | OVCAR-3 ovarian 85.4% | HS 578T breast 96.9% | NCI/ADR-RES ovarian 66.2% | BT-549 breast 29.4% | SW-620 colon 84.2% | MCF7 breast 59.7% | HCT-116 colon 56.6% | HCC-2998 colon 93.5% | KM12 colon 57.4%

CN(C)CC1CCCCCC(CN(C)C)C1=O (stereo not drawn)
active: SR leukemia 5.93% | OVCAR-3 ovarian -12.7% | SW-620 colon -64.3% | HCT-116 colon -35.5%
inactive: RPMI-8226 leukemia 13.1% | OVCAR-8 ovarian 80.3% | OVCAR-5 ovarian 146% | OVCAR-4 ovarian 79% | SK-OV-3 ovarian 107% | IGROV1 ovarian 34.2% | HS 578T breast 85.8% | NCI/ADR-RES ovarian 88.3% | T-47D breast 22.2% | BT-549 breast 95% | MCF7 breast 24.7% | HCC-2998 colon 117% | KM12 colon 102%

O=C1OC(C(O)C(O)CO)C(O)=C1O (stereo not drawn)
-23.7% (active) and 98.9% (inactive): HCC-2998 colon
inactive: SR leukemia 103% and 107% | OVCAR-8 ovarian 102% and 105% | OVCAR-5 ovarian 94.6% and 96.4% | OVCAR-4 ovarian 106% and 112% | SK-OV-3 ovarian 114% and 92.9% | IGROV1 ovarian 111% | OVCAR-3 ovarian 115% and 109% | HS 578T breast 120% and 119% | NCI/ADR-RES ovarian 95% and 102% | T-47D breast 103% and 83.1% | BT-549 breast 106% | MDA-MB-435 melanoma 114% and 109% | SW-620 colon 117% and 105% | MCF7 breast 98.9% and 97.4% | HCT-116 colon 100% and 92.8% | KM12 colon 109% and 103%
